Reference: PubChem BioAssay (Tox21)
Results filed as inconclusive are left out. Entries that show only a call come without a potency. The source made the active and inactive calls. The call rests on the fitted dose curve; in most records, active means well fitted curve in the direction sought with a large enough effect in the repeat runs; inconclusive means weak or mixed curves; inactive means no such curve, though single readings can be large; an effect the other way counts as inactive or inconclusive.

experiment: Caspase-3/7 induction in HepG2 cells by small molecules, qHTS assay (AID 1346978); details: HepG2 caspase-3/7 activation, Caspase-Glo luminescence, 17 h; series mostly up to 92.4 µM; further: nearly all actives have a fitted effect of over 15% in size
Outline: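 Wild-type HepG2 cells, 2,000/well, settled 5 hr at 37 C and 5% CO2, then compound-treated for 17 hr; caspase-3/7 activity read by luminescent Caspase-Glo 3/7 after 30 min at room temperature.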

SMILES	Potency
CN(C)CCN(Cc1ccsc1)c1ccccn1	inactive
CCCCCCCCCOS(=O)(=O)O	inactive
O=C(O)c1ccco1	inactive
CCCCO	inactive
CN1Cc2cc(C(=O)N3CCC(C4CCNCC4)CC3)ccc2NC(CC(=O)O)C1=O (stereo not given)	inactive
COc1cc(Cl)c(OC)cc1N	inactive
O=C(NCCO[N+](=O)[O-])c1cccnc1	inactive
O=C(O)C1(C(=O)O)CCC1.[NH2-].[NH2-].[Pt+2]	inactive
CC(COCCO)OCCO (stereo not given)	inactive
CCCCCCCCCCCC(=O)OC[C@@H](O)[C@H]1OC[C@H](OCCO)[C@H]1OCCO	inactive
O=S(=O)(Oc1ccc(Cl)cc1)c1ccccc1	inactive
CCOC(=O)Cc1cccc2ccccc12	inactive
CCCCc1ncc(/C=C(\Cc2cccs2)C(=O)O)n1Cc1ccc(C(=O)O)cc1	inactive
CCOc1ccc(N=Nc2ccc(/C=C/c3ccc(N=Nc4ccc(OCC)cc4)cc3S(=O)(=O)O)c(S(=O)(=O)O)c2)cc1	inactive
OCCNCc1ccccc1	inactive
Cc1ccccc1S(=O)(=O)O	inactive
COCC(C)OC(C)=O (stereo not given)	inactive
NS(=O)(=O)c1ccc(N2CCCCS2(=O)=O)cc1	inactive

SMILES	Potency
Cc1nn(C)c(Oc2ccccc2)c1/C=N/OCc1ccc(C(=O)OC(C)(C)C)cc1	inactive
O=P(O)(OCc1ccccc1)OCc1ccccc1	inactive
CCNc1cc(O)ccc1C	inactive
Nc1ccc([N+](=O)[O-])c(C(F)(F)F)c1	inactive
C=C1[C@H]2CC[C@@H]3[C@H]2C(C)(C)CCC[C@]13C	inactive
C1CCCNCCC1	inactive
Cc1ccc(C(C)OC(=O)C2(C)CCC(C(=O)O)C2(C)C)cc1 (stereo not given)	inactive
O=CC1CC=CCC1 (stereo not given)	inactive
O=[N+]([O-])c1cccc(S(=O)(=O)O)c1	inactive
Cc1ccc(N=Nc2c(O)c(C(=O)O)cc3ccccc23)c(S(=O)(=O)O)c1	inactive
CC(C)(O)c1ccc(CNC(=O)c2cccnc2Oc2ccc(F)cc2)cc1	inactive
CN(Cc1ccc(C(C)(C)C)cc1)Cc1cccc2ccccc12	inactive
Nc1ccccc1S(=O)(=O)c1ccccc1	inactive
OCCN1CCN(CCCN2c3ccccc3C=Cc3ccccc32)CC1	inactive
O=C(OCCCCCCOC(=O)c1ccccc1)c1ccccc1	inactive
Nc1ccc(N)c2c1C(=O)c1ccccc1C2=O	inactive
NCCCN1CCOCC1	inactive

experiment: Caspase-3/7 induction in CHO-K1 cells by small molecules, qHTS cell viability counter screen (AID 1346979); details: CellTiter-Fluor fluorescence, 17 h; series mostly up to 92.4 µM; further: nearly all actives have a fitted effect of over 35% in size; further: potency means the concentration at half of the fitted maximal effect
Outline: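 Wild-type CHO-K1 cells were seeded at 1,500 per well, rested 5hr at 37 C, then exposed to compounds in DMSO. After 16hr, CellTiter-Fluor reagent was added and fluorescence read 1hr later as the viability measure.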

SMILES	Potency
CN(C)CCN(Cc1ccsc1)c1ccccn1	inactive
CCCCCCCCCOS(=O)(=O)O	inactive
O=C(O)c1ccco1	inactive
CCCCO	inactive
CN1Cc2cc(C(=O)N3CCC(C4CCNCC4)CC3)ccc2NC(CC(=O)O)C1=O (stereo not given)	inactive
COc1cc(Cl)c(OC)cc1N	inactive
O=C(NCCO[N+](=O)[O-])c1cccnc1	inactive
O=C(O)C1(C(=O)O)CCC1.[NH2-].[NH2-].[Pt+2]	inactive
CC(COCCO)OCCO (stereo not given)	inactive
CCCCCCCCCCCC(=O)OC[C@@H](O)[C@H]1OC[C@H](OCCO)[C@H]1OCCO	inactive
O=S(=O)(Oc1ccc(Cl)cc1)c1ccccc1	inactive
CCOC(=O)Cc1cccc2ccccc12	inactive
CCCCc1ncc(/C=C(\Cc2cccs2)C(=O)O)n1Cc1ccc(C(=O)O)cc1	inactive
CCOc1ccc(N=Nc2ccc(/C=C/c3ccc(N=Nc4ccc(OCC)cc4)cc3S(=O)(=O)O)c(S(=O)(=O)O)c2)cc1	38 µM (active)
OCCNCc1ccccc1	inactive
Cc1ccccc1S(=O)(=O)O	inactive
COCC(C)OC(C)=O (stereo not given)	inactive
NS(=O)(=O)c1ccc(N2CCCCS2(=O)=O)cc1	inactive

SMILES	Potency
Cc1nn(C)c(Oc2ccccc2)c1/C=N/OCc1ccc(C(=O)OC(C)(C)C)cc1	0.0154 µM (active)
O=P(O)(OCc1ccccc1)OCc1ccccc1	inactive
CCNc1cc(O)ccc1C	60.4 µM (active)
Nc1ccc([N+](=O)[O-])c(C(F)(F)F)c1	29.8 µM (active)
C=C1[C@H]2CC[C@@H]3[C@H]2C(C)(C)CCC[C@]13C	inactive
C1CCCNCCC1	inactive
Cc1ccc(C(C)OC(=O)C2(C)CCC(C(=O)O)C2(C)C)cc1 (stereo not given)	inactive
O=CC1CC=CCC1 (stereo not given)	inactive
O=[N+]([O-])c1cccc(S(=O)(=O)O)c1	inactive
Cc1ccc(N=Nc2c(O)c(C(=O)O)cc3ccccc23)c(S(=O)(=O)O)c1	23.6 µM (active)
CC(C)(O)c1ccc(CNC(=O)c2cccnc2Oc2ccc(F)cc2)cc1	inactive
CN(Cc1ccc(C(C)(C)C)cc1)Cc1cccc2ccccc12	inactive
Nc1ccccc1S(=O)(=O)c1ccccc1	inactive
OCCN1CCN(CCCN2c3ccccc3C=Cc3ccccc32)CC1	inactive
O=C(OCCCCCCOC(=O)c1ccccc1)c1ccccc1	inactive
Nc1ccc(N)c2c1C(=O)c1ccccc1C2=O	24.3 µM (active)
NCCCN1CCOCC1	inactive
